# Measured values published in PubChem BioAssay (NCI).
# About 83,000 compounds went through this panel and 20% of them were active in at least one assay; those are over-represented in the sample as a whole.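 Negative percent growth values reflect cell death: -40 means 40% of the cells present at the start died, and -100 means all died.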 A number with no mark means an inactive call. Calls of active or inactive are those of the source. How the source made its calls: active means growth percent below 10; inactive means the rest.
# Assays:
# Test in all cases: NCI-60 one-dose screen, 48 h (100 = growth as untreated, 0 = no growth, -100 = all killed)
# NCI-H23 lung = settings: 10 µM unless noted
# NCI-H226 lung = settings: 10 µM unless noted
# NCI-H322M lung = settings: 10 µM unless noted
# HOP-62 NSCLC = settings: 10 µM unless noted
# NCI-H460 lung = settings: 10 µM unless noted
# HOP-92 NSCLC = settings: 10 µM unless noted
# NCI-H522 lung = settings: 10 µM unless noted
# A549/ATCC NSCLC = settings: 10 µM unless noted
# 786-0 renal = settings: 10 µM unless noted
# DU-145 prostate = settings: 10 µM unless noted
# K-562 leukemia = settings: 10 µM unless noted
# MALME-3M melanoma = settings: 10 µM unless noted
# MDA-MB-231 breast = settings: 10 µM unless noted
# RXF 393 renal = settings: 10 µM unless noted
# SF-268 CNS = settings: 10 µM unless noted
# SF-295 CNS = settings: 10 µM unless noted
# SF-539 CNS = settings: 10 µM unless noted
# UACC-257 melanoma = settings: 10 µM
# M14 melanoma = settings: 10 µM unless noted
# COLO 205 colon = settings: 10 µM unless noted
SMILES,growth (NCI-H23 lung),growth (NCI-H226 lung),growth (NCI-H322M lung),growth (HOP-62 NSCLC),growth (NCI-H460 lung),growth (HOP-92 NSCLC),growth (NCI-H522 lung),growth (A549/ATCC NSCLC),growth (786-0 renal),growth (DU-145 prostate),growth (K-562 leukemia),growth (MALME-3M melanoma),growth (MDA-MB-231 breast),growth (RXF 393 renal),growth (SF-268 CNS),growth (SF-295 CNS),growth (SF-539 CNS),growth (UACC-257 melanoma),growth (M14 melanoma),growth (COLO 205 colon)
COc1ccc(-c2nc3sccn3c2-c2ccnc(NCCCNS(=O)(=O)c3ccc(F)cc3)n2)cc1,1.5% (active),-4.69% (active),41.2%,30.9%,19.5%,44.2%,-1.46% (active),14%,35.5%,10.9%,14.2%,12.7%,43.2%,52.9%,17.2%,12.9%,28.4%,26.1%,12.4%,–
CCSc1nnc(NC(=O)Cc2ccc(Cl)cc2)s1,99.1%,104%,112%,102%,123%,89.4%,107%,106%,100%,105%,89.4%,105%,114%,20.6%,110%,98.3%,97.4%,–,107%,–
N#CC1=C(N)OC2=C(C(=O)CCC2)C1c1ccco1 (stereo unspecified),97.1%,103%,99.1%,91.3%,110%,106%,92.7%,101%,101%,108%,98.6%,113%,113%,114%,114%,108%,97.5%,102%,104%,–
Cc1cc(C)c(NC(=O)c2sc3nc4c(cc3c2N)CN(Cc2ccccc2)CC4)c(C)c1,55.2%,49.5%,39.3%,33.7%,10.8%,37.7%,13.5%,30.3%,39%,27.6%,9.63% (active),–,44%,26.1%,36.5%,21.9%,8.37% (active),48%,40.2%,12.3%
COc1cccc(-c2nc3sccn3c2-c2ccnc(NCCCNS(=O)(=O)c3ccc(F)cc3)n2)c1,16.2%,13.7%,64.7%,82.4%,40.3%,61.5%,14%,41.6%,44.1%,27.7%,16.6%,32.4%,53.2%,55%,37%,24.7%,66.7%,55.2%,18.1%,–
NC(=O)NNC(=O)c1ccccc1,103%,106%,109%,107%,103%,103%,107%,101%,101%,115%,103%,110%,113%,113%,107%,106%,107%,–,107%,–
Cc1ccc(C2=NN(c3ccc(S(=O)(=O)NC(=O)NCc4ccccc4)cc3)C(c3ccc(N(C)C)cc3)C2)c(C)c1 (stereo unspecified),49.4%,77.7%,56.3%,74.9%,31.3%,82.3%,49.7%,–,68.5%,82.7%,49.6%,87%,75.7%,53%,50.8%,52.7%,37.6%,60.3%,27.3%,62.1%
COc1cc(NCCN=C(N)NC(N)=NC(C)C)c2ncccc2c1,44.7%,94.7%,47.4%,94.8%,82.1%,33.2%,-3.01% (active),–,105%,103%,55.5%,-11% (active),69.3%,101%,45.1%,108%,6.08% (active),72.1%,–,20.4%
COc1ccc(C2CC(=O)Nc3c2c(C)nn3-c2nc3ccccc3[nH]2)cc1OC (stereo unspecified),48.7%,58.7%,75.9%,67.8%,63.7%,89.3%,98.2%,–,87.5%,86.6%,63%,38.5%,87.1%,12.2%,69.9%,-9% (active),97.7%,89%,48.1%,106%
Cc1ccc2c(c1)C(C)Cc1c(ncnc1-n1cnc3ccccc31)N2C (stereo unspecified),28.9%,72.4%,43%,38.1%,4.64% (active),62.6%,-15.3% (active),–,30.9%,8.43% (active),6.64% (active),65.6%,25.1%,21.5%,34.1%,-11.4% (active),-33.1% (active),–,18.1%,-11.5% (active)
CC/C=C\C[C@H](O)C/C=C1/C(=O)C(Cl)=C[C@@H]1C/C=C\CCCC(=O)O,70.2%,89.6%,94.5%,96.8%,97.7%,98.3%,-68.1% (active),–,75.2%,75.9%,3.74% (active),21.7%,43.5%,64.2%,55.9%,89.2%,66%,–,–,47.6%
CN=S(=O)(NC(=O)c1ccc(Cl)cc1Cl)c1ccc(Br)s1 (stereo unspecified),104%,93.8%,113%,105%,98.6%,65.9%,102%,–,105%,111%,104%,–,104%,103%,109%,101%,97%,92.5%,106%,121%
COc1cccc2cc(-c3cc4ccccc4[nH]3)/c(=N/C(=S)Nc3ccccc3)oc12,61.8%,69.9%,84%,18.5%,69.3%,5.47% (active),88.1%,91.4%,59.4%,74.4%,84.4%,78.9%,61.6%,–,70.6%,87.1%,33%,–,70.6%,–
Nc1cc2c(cc1N)-c1cc(N)c(N)cc1C2,95%,98%,102%,95.5%,105%,86.7%,88.3%,97.9%,100%,118%,107%,102%,83.8%,107%,91.4%,113%,103%,–,101%,–
Nc1nn2cc(-c3ccc(Cl)s3)nc2c2ccccc12,102%,94.8%,96.7%,76.4%,86.8%,67%,78.5%,–,104%,99%,85.3%,101%,68.9%,133%,94.1%,93.7%,81.7%,–,97%,95.2%
COc1ccc(C2SCC(=O)N2NC(=O)c2ccc(NC(=O)c3ccccn3)cc2)cc1OC (stereo unspecified),102%,94.3%,95.2%,88.1%,113%,116%,81.8%,–,97.2%,105%,95.9%,105%,102%,103%,96.5%,101%,98.8%,92.2%,102%,109%
C#CCN1C(=O)/C(=c2\sc3n(c2=O)C2C(NN=3)N(CC)C(=O)N2CC)c2ccccc21 (stereo unspecified),18.5%,98%,44.3%,-4.91% (active),5.2% (active),58.1%,25%,–,12%,14.8%,7.6% (active),43.6%,21%,–,50%,-13% (active),-39.7% (active),–,26.1%,-12.2% (active)
CC(Br)C(O)c1cc2c(cc1Br)OCO2 (stereo unspecified),100%,106%,111%,102%,112%,104%,99.9%,103%,100%,109%,101%,109%,111%,104%,104%,110%,105%,–,96%,–
N#Cc1c(NC(=O)c2ccc([N+](=O)[O-])o2)[n+]([O-])c2cc(F)c(F)cc2[n+]1[O-],99%,108%,119%,123%,110%,96.6%,101%,–,110%,126%,92.2%,125%,114%,1.39% (active),120%,97%,137%,–,112%,132%
